Laboratory results from PubChem BioAssay AID686971 (National Center for Advancing Translational Sciences (NCATS), 2013).
The campaign covered roughly 360,000 compounds. About 7,500 (2.1%) were called active. Inconclusive results (about 8%) are left out. The sample holds actives, similar compounds and a random draw of the others, so the mix is not that of the screen. Unmarked numbers belong to inactive results. Calls come from the whole dose curve; as a rule, active = well fitted cell-killing curve with a large enough effect; inconclusive = small, poorly fitted or top-dose-only effect, or effect the other way, or another doubt; inactive = no such curve, though single readings can be large or run the other way.

Test: qHTS for induction of synthetic lethality in tumor cells producing 2HG: qHTS for the HT-1080-IDH1KD cell line;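 for activity, negative = toxicity: 0% = DMSO wells and -100% = cell-free medium wells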
Details: HT-1080 IDH1 knockdown viability, ATP luminescence, 48 h; series mostly up to 46.1 µM; activity, negative = toxicity: at the top concentration
Outline: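 After a 2 h attachment period, IDH1KD HT-1080 cells took pin-transferred compound for 48 h at 37 °C; ATP-based luminescence after 10 min room-temperature reagent incubation reported viability.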
Potency is the fitted concentration of half-maximal effect.

SMILES	activity, negative = toxicity	Potency
Cc1ccc(NC(=O)COC(=O)CN2CCSC2=O)cc1F	2.76%	
CCOC(=O)/C(C#N)=C/c1cn(CCC(=O)O)nc1-c1ccc(Br)cc1	-2.79%	
CCCCOC(=O)Nc1nnc(CC(=O)NCc2ccccc2)s1		5.17 µM (active)
Cc1ccc(Cc2c(-c3ccc(C)cc3)nc3c4ccccc4ccn23)cc1	3.09%	
COc1ccc(-n2nnnc2-c2nc3ccccc3s2)cc1	-23.9%	
Nc1nc2c(Br)ccc(Br)c2cc1C(=O)NCCc1ccccc1	-12.4%	
Fc1cnc(N2CCOCC2)nc1NCc1ccccc1	3.11%	
Cc1ccccc1-c1ccc2c(c1)O[C@@H](CN(C)Cc1ccc(C(=O)O)cc1)[C@@H](C)CN([C@H](C)CO)S2(=O)=O	-7.84%	
CCOC(=O)c1cc(NC(=O)c2cccnc2)ccn1	2.72%	
COc1ccc(NC(=O)c2nc(-n3nc(C)cc3C)ccc2Cl)cc1Cl	4.15%	
COc1cc(/C=C2\Oc3ccc(C#Cc4ccc(O)cc4)cc3C2=O)cc(OC)c1	-24.1%	
Cc1noc(C)c1S(=O)(=O)N(C)C[C@H]1OCCCC[C@@H](C)Oc2ccc(NC(=O)CCCN(C)C)cc2C(=O)N([C@H](C)CO)C[C@@H]1C	9.14%	
Cc1cccc(-c2cnc(C(O)c3cc(C)cc(C)c3)[nH]2)c1 (centres undefined)	-12.6%	
CCOC(=O)/C(=N\Nc1ccccc1Cl)N(C)C1CCS(=O)(=O)C1 (centres undefined)	-25.2%	
O=C(NCCC1=CCCCC1)C1CCN(Cc2cnn(-c3ccccc3)c2-n2cccc2)CC1		25.9 µM (active)
COc1cc(C)c(CN2CCN(C(=O)CCC(=O)c3ccc(C)s3)CC2)cc1OC	-6.68%	
CCc1ccccc1OCC(=O)Nc1nnc(C2CC2)s1	9.55%	
COc1ccc2c(c1)C(C)=CC(C)(C)N2C(=O)CNCc1ccc2c(c1)OCO2		8.91 µM (active)
COc1ccc(CN2C(=O)C(CC(=O)NCc3cccc4ccccc34)CC(C(=O)N3CCOCC3)=C2C)cc1 (centres undefined)	-0.0224%	
CC[C@@H]1Cc2cc(O)ccc2C2=C1c1ccc(O)cc1C[C@H]2CC		14.6 µM (active)
Nc1ncnc2c1ncn2[C@@H]1O[C@H](C(=O)NS(=O)(=O)c2c(Cl)nc3sccn23)[C@@H](O)[C@H]1O	13.5%	
CCc1nc(C)ccc1OCC(=O)N(CC)CC	5.18%	

SMILES	activity, negative = toxicity	Potency
Cn1c(=O)c([N+](=O)[O-])c(Oc2ccccc2)c2ccccc21		23.1 µM (active)
O=C(Oc1ccc([N+](=O)[O-])cc1)c1ccc2ccccc2n1	-24%	
COc1cc(C(O)c2nc(-c3cccc(C(=O)O)c3)cs2)ccc1F (centres undefined)	12.4%	
O=[N+]([O-])c1ccc(C=Nc2ccc(Cl)cc2Cl)s1		11.2 µM (active)
Cc1[nH]c2ccccc2c1C(=O)CN1CC(C)CC(C)C1 (centres undefined)		18.4 µM (active)
O=C1c2ccccc2-c2ccccc2NC1O (centres undefined)	1.47%	
CCOC(=O)Cc1ncccc1C(=O)Nc1ccc(OC)cc1	-0.0069%	
CCOC(=O)C1CCN(c2c(Nc3cc(C)cc(C)c3)c(=O)c2=O)CC1		4.61 µM (active)
NC(=O)Cn1cc(/C=N\NS(=O)(=O)c2ccccc2)c2ccccc21	-7.45%	
O=C(NC1CCCCC1)C(c1cc2ccccc2o1)n1c(=O)c(-c2ccco2)nc2ccccc21 (centres undefined)	-16.8%	
O=C1c2ccccc2NC(c2ccc(-c3cccc(Cl)c3)o2)N1O (centres undefined)		20 µM (active)
O=C(CCc1ccccc1)NNc1ccc(F)cc1		2.31 µM (active)
CC1(C(=O)NCc2ccccc2)CSCC(=O)N1CCCn1ccnc1 (centres undefined)	2.24%	
CC(=O)c1cccc(NC(=S)N2CCCC2)c1	11.1%	
COc1ccc(/C=N/NC(=O)c2ccncc2)cc1CN1CCCc2ccccc21	-7.69%	
N=C1C(c2nc3ccccc3s2)=C(O)CN1NC(=O)c1ccc([N+](=O)[O-])cc1		20.6 µM (active)
CCOc1ncccc1C(=O)Nc1ccc2c(c1)OCCO2	-8.79%	
COc1ccc(C(C)(O)c2nc(-c3ccc(C)c(C)c3)cs2)cc1 (centres undefined)	-17.1%	
CNS(=O)(=O)c1ccc2c(c1)[nH]c(=S)n2C	-8.8%	
CCN(CC)C(=O)C1=C(C)N(Cc2ccc(F)cc2)C(=O)C(CC(=O)NC2CCCC2)C1 (centres undefined)	-4.13%	
CC(=O)N(Cc1cc(=O)[nH]c2ccccc12)c1ccc(C)cc1C	-12.4%	
CCN(C(=O)Nc1cccc2ccccc12)c1ccccc1	-4.17%	

SMILES	activity, negative = toxicity	Potency
CS(=O)(=O)N1CCCCC1c1cc(C(=O)NCc2ccccc2)no1 (centres undefined)	15.4%	
CC1(C(=O)O)CCN1C(=O)/C=C/c1ccccc1 (centres undefined)	-1.28%	
O=C(NCCc1cccc(F)c1)C1CC(O)CN1C(=O)Nc1ccccc1 (centres undefined)	4.64%	
C/C(=N\NC(=O)c1ccoc1C)c1ccccc1O		13 µM (active)
CN(C)C(=O)c1cccc(-c2cnc3c(NC=O)cc(-c4ccc(C(=O)N5CCOCC5)cc4)cn23)c1	-13.6%	
CCCCNC(=O)C[C@@H]1C[C@@]2(C(=O)OCC)CCC=C2N(Cc2cccc3ccccc23)C1=O	-12.6%	
COc1ccc(S(=O)(=O)N(C)C)cc1NC(=O)COC(=O)c1n[nH]c2ccccc12	0.573%	
Cc1cc(C)n2c(NCc3ccccc3)c(CC(C)C)nc2n1	5.86%	
COCCOC(=O)c1[nH]c2c(c1C)C(=O)CC(c1ccc(OC)cc1)C2 (centres undefined)	-0.695%	
Cc1cc(C)nc(NS(=O)(=O)c2ccc(N3C(=O)C4CCCCC4C3=O)cc2)n1 (centres undefined)	16.3%	
CCc1nc2c(OCCOc3ccccc3)cccn2c1N(C)C(=O)c1cccs1	5.52%	
CCOC(=O)c1cc(C)nc(S(C)(=O)=O)c1C#N		20.6 µM (active)
CC1CC(C)CN(CCOc2cccc3ccccc23)C1 (centres undefined)	-7.97%	
Cc1ccn2c(-c3csc(Nc4ccc(C(=O)O)cc4)n3)c(C)nc2c1	-27.7%	
Cc1c(C(=O)N2CCCc3ccccc32)sc2nc(-c3ccccc3)cn12	8.39%	
CCc1nc2c(OCc3ccc(Cl)cc3Cl)cccn2c1N(C)C(=O)C(C)C		16.4 µM (active)
CCCc1cc(=O)[nH]c(SCC(=O)c2cc(C)n(CCC)c2C)n1	2.35% [at 9.24 µM]	
CN(C)C(=O)COC(=O)c1cccc(S(=O)(=O)N2CC3(C)CC2CC(C)(C)C3)c1 (centres undefined)	-3.59%	
NC(=O)NC(CC(=O)NNC(=O)c1ccccn1)c1ccc(Cl)cc1 (centres undefined)	-25.6%	
O=S1(=O)CC(N2CCC(Cc3ccccc3)CC2)CN1Cc1ccccc1 (centres undefined)	-9.53%	
